Mot1-301 SUMO: yeast Mot1-301 growth rescue at high temperature, primary screen, SUMOylation pathway inhibitor project, S. cerevisiae, ATP luminescence, 38.5C; 320,000 tested, 1% active; growth rescue, % at 18.8 µM; AID 2716, 2010; S. cerevisiae Mot1-301 growth rescue; percent above DMSO median, 100 means doubled;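 active = every valid replicate shows activation above 250% relative to neutral control wells; inactive = the rest, any valid replicate at or below 250%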;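 note: OY570 slx delta 5 strain wells were the positive control but not used for scaling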
Efflux pump mplx: inhibitors of Candida efflux pumps in yeast, primary screen, S. cerevisiae, Nile Red, multiplex; 330,000 tested, 0.44% active; S. cerevisiae Candida pump triplex; inhibition, % at 10 µM;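 active = plate passing quality check with inhibition over a set limit, or well fluorescence over plate mean plus 4 SD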;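 note: Nile Red retained in pooled yeast measured as flow cytometry median fluorescence; 0% = buffer negative control and 100% = Enniatin B positive control; higher means more Nile Red kept so more efflux inhibition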
ALR inh: inhibitors of human ALR sulfhydryl oxidase, primary screen, biochemical, H2O2 detection, HRP-luminol luminescence, single point; AID 485317, 2010; inhibition, % (test concentration not listed); purified ALR, DTT oxidation; FAD-linked sulfhydryl oxidase ALR (Homo sapiens), P55789; 290,000 tested, 3.8% active;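 active = mean replicate inhibition above about 79%, with every replicate also reaching it, limit read from the data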
Bfl-1 A1 inh: caspase 3/7 activation in MEF A1-2A-BIM cells, primary screen, A1 inhibitor project, cell-based, luminescence, HTS. 330,000 tested, 0.066% active. AID 2462, 2010. caspase activation, % (no concentration beside the values). Caspase-Glo 3/7 luminescence, 3 h; percent of clofoctol response, vehicle zero;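 active = over half of replicate activation scores above 10%, or exactly half above 10 with the replicate mean above 10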
AHR act: AHR activators, primary screen, cell-based, luminescence, luciferase reporter, human; Aryl hydrocarbon receptor (Homo sapiens), P35869; 320,000 tested, 2.5% active; AHR-responsive luciferase reporter cells; activation, % at 5 µM; in the data active = activation above about 47%;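 note: 0% = vehicle wells and 100% = reference agonist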
VLA-4 inh: inhibition in human VLA-4 binding assay, primary screen, VLA-4 allosteric modulator project, MLPCN library, flow cytometry, VLA-4 expressing cells; AID 2557, 2010; inhibition, % (about 7 µM as worked out from the volumes in the protocol); 330,000 tested, 0.2% active; Integrin alpha-4 (Homo sapiens), P13612; ligand binding flow cytometry; in the data active = inhibition above about 50%
Target sequence (P13612 whole entry, looked up): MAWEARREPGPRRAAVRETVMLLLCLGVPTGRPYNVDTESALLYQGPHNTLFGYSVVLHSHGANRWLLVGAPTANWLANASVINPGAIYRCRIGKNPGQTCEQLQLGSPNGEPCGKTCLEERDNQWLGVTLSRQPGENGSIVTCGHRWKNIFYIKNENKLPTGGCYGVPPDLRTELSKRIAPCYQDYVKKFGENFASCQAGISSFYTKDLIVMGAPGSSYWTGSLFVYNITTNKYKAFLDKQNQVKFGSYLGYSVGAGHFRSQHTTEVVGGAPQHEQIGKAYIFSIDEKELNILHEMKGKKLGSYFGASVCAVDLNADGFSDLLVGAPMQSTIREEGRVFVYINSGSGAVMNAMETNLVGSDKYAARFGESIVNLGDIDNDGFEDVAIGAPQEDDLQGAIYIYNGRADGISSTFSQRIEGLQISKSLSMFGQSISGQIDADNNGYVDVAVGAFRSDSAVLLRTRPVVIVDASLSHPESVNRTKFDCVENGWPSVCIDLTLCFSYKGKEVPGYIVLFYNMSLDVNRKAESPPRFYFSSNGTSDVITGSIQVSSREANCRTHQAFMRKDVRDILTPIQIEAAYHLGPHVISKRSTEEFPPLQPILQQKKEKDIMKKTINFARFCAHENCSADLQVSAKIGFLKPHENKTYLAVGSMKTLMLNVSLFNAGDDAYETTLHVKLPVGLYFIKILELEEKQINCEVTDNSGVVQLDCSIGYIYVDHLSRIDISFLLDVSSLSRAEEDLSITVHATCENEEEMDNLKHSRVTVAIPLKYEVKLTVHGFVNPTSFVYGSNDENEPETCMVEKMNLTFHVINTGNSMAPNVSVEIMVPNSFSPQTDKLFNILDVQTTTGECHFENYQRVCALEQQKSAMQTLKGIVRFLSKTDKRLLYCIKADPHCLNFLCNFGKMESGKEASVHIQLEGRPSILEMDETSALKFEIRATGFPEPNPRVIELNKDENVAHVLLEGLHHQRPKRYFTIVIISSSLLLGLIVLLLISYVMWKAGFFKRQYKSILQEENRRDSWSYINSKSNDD
The depositor's hits bear a star; i = inactive; ? = inconclusive; . = not tested or not shown. Most compounds without a hit are left out; they make up all but 7.2% or so of the library.

SMILES	Mot1-301 SUMO	Efflux pump mplx	ALR inh	Bfl-1 A1 inh	AHR act	VLA-4 inh
O=C(CSc1nnc2n1CCCN2)c1ccc(Cl)cc1	4	0	31	1	6	10
CCOC(=O)c1nnn2c1nc(SCC(C)=O)c1ccccc12	2	0	88*	0	1	0
COc1cc(Nc2nnc(C)s2)c(Cl)cc1Cl	.	0	-7	1	71*	-20
O=C(c1ccc(Cl)cc1)c1c[nH]c(C(=O)NNc2ccccc2)c1	337*	0	-5	1	37	6
COc1cccc(NC(=S)Nc2cc(C)cc(C)n2)c1	8	0	13	1	66*	-8
COCC(=O)c1[nH]c2ccccc2c1C	87	0	92*	1	8	6
Cc1cc(OC2CCCCC2)nc(-c2ccccc2O)n1	42	0	99*	1	0	19
COc1ccc(Cl)cc1Nc1nc(-c2cccnc2)cs1	36	0	-11	-5	19	21
Fc1ccccc1-c1csc(=Nc2cccnc2)n1CCCn1ccnc1	-15	0	2	0	70*	22
COc1ccc(Cl)cc1-c1nc(SCC(=O)N(C)C)n[nH]1	1	0	.	-1	26	-4
N#C/C(=C/c1ccc(-c2cc(C(=O)O)cc(C(=O)O)c2)o1)c1nc2ccccc2s1	1	0.8*	40	0	1	-25
CCOC(=O)Cc1c(C)nc2c(-c3ccccc3)cnn2c1C	0	0	1	0	54*	6
COc1ccc(NC(=O)CN(c2cc(C)cc(C)c2)S(=O)(=O)c2c(C)n[nH]c2C)cc1	.	0	.	.	21	4
CCCN(C(=O)c1cc(C)ccc1C)c1c(N)n(Cc2ccccc2)c(=O)[nH]c1=O	-18	0	.	2	-1	47
CN(CC1COc2ccccc2O1)C(=O)c1ccc(N(C)C)cc1 (stereo not given)	3	0	89*	1	6	5
Cc1ccccc1/C=C1\C(=O)Nc2ccc(F)cc21	-21	0	4	1	9	6
CC1=C(C)/C(=N\OC(=O)/C=C/c2ccccc2)C=CC1=O	248	0	87*	-2	4	8
CCOc1ccccc1NC(=O)n1ncc2c(C)cccc21	91	0	.	0	48*	3
Cc1cc(Cl)cc(C)c1OCCCCn1ccnc1	16	0	-30	0	18	8
COc1ccccc1-c1n[nH]c(=S)n1Cc1ccccc1	18	0	86*	-1	10	8
CC1CC(C)CN(C(=O)COC(=O)c2ccc3ccccc3n2)C1 (stereo not given)	188	1	-1	0	7	10
CCCCNC(=O)c1cc2c(C)cc(C)cc2[nH]1	-4	0	2	1	55*	-1
Fc1ccc(C2=NN(c3ccccc3)C(c3ccco3)C2)cc1 (stereo not given)	-3	0	10	2	-1	30
CCc1ccccc1NC(=O)Nc1ccc(F)cc1	9	0	-16	-5	9	3
COC(=O)Nc1nc2c(C)cccc2s1	11	0	0	0	23	2
SMILES	Mot1-301 SUMO	Efflux pump mplx	ALR inh	Bfl-1 A1 inh	AHR act	VLA-4 inh
Cc1cc(NC(=O)CSc2nccn2-c2cccc(Cl)c2)no1	8	0	-14	1	-3	8
CC(=O)N/C(=C\c1ccccc1)C(=O)OCC(=O)N(C)C1CCS(=O)(=O)C1 (stereo not given)	13	0	-3	1	2	23
C/C(=N\NC(=O)c1ccccc1)c1ccc(N2CCOCC2)cc1	1	0	9	0	12	18
Cc1ccc2nc(SCC3CCCCO3)[nH]c2c1 (stereo not given)	-4	0	0	-1	51*	8
COC(=O)C1=C(C)NC(=O)CC1c1cccc(OC)c1OC (stereo not given)	-6	0	0	0	-2	6
COc1cc(-c2cc(OC)c3c(C)oc(C)c3c(=O)c2)ccc1O	9	0	91*	0	4	-3
CS(=O)(=O)Nc1ccc(C(=O)N2CCN(c3ccccc3F)CC2)cc1	8	0	6	?	0	19
NS(=O)(=O)c1ccc(N2C(=O)C(=O)/C(=C(/O)c3ccccc3)C2c2ccc(Cl)cc2)cc1 (stereo not given)	20	0	.	2	-1	5
CC(C)CC(=O)Nc1ccc2nn(-c3ccccc3)nc2c1	31	1	-4	-1	-6	26
O=C(NCCc1ccccc1)C(=O)NCC1CCNCC1	-16	0	.	-4	0	1
COc1ccc(NC(=O)C2CCCCC2)cc1S(=O)(=O)N1CCOCC1	-13	0	-4	1	-2	5
COc1ccc(CCNC(=O)C2CCCN(S(=O)(=O)c3ccc(F)cc3)C2)cc1OC (stereo not given)	-21	0	0	0	2	-2
CC1(C)COCN1C(=O)c1ccc(C#N)cc1	-8	0	0	?	4	3
Cn1c(O)c(/C=C2\C=Nc3ccccc32)sc1=Nc1ccc(C(=O)O)cc1	-2	0	4	1	51*	7
CC1Sc2ccc(C(=O)Nc3ccc(S(=O)(=O)N(C)C)cc3)cc2NC1=O (stereo not given)	27	0	98*	1	3	-10
Cc1[nH]n(-c2ccccc2)c(=O)c1-c1ccccc1	0	0	70	0	-1	-5
Nc1cccc2c1C(=O)N(C(=O)/C=C/c1cccc(F)c1)C2=O	-18	0	98*	0	4	8
O=C(Cc1ccc(F)cc1)Nc1ccccc1N1CCCC1	0	0	89*	1	2	-1
N=c1c2ccccc2nc2n1CCCCCCCCCCC2	-17	0	-2	0	1	8
S=C(Nc1cccc(Br)c1)c1ccccc1	157	0	8	0	79*	3
CN1/C(=C\C(=O)COC(=O)Cn2nnc(-c3ccccc3)n2)C(C)(C)c2ccccc21	268*	0	-7	0	3	i
Cc1ccc(C2=CC(c3cccs3)n3nnnc3N2)cc1 (stereo not given)	19	0	-3	-1	42	0
COC(=O)c1ccc(OC(=O)c2ccccn2)cc1	0	0	96*	-1	3	4
O=C(N/N=C/c1cn(-c2ccccc2)nc1-c1cc2ccccc2o1)c1ccncc1	11	0	-5	-2	68*	-13
COc1ccc(C)cc1N(CC(=O)N1CCCCCC1)S(=O)(=O)c1ccccc1	-6	0	-16	0	-3	0
CCN(CCO)c1ncnc2onc(-c3ccc(F)cc3)c12	-8	0	-5	0	-1	9
COc1cc2c(C(=O)Nc3ccc4c(c3)OCO4)cn(CC(C)C)c(=O)c2cc1OC	343*	0	-3	0	21	-1
